# Source: PubChem BioAssay (National Center for Advancing Translational Sciences (NCATS))
# IL-1B inflam inh = qHTS for Inhibitors of Inflammasome Signaling: IL-1-beta AlphaLISA Primary Screen. THP-1 LPS/ATP IL-1B secretion, AlphaLISA, 16 h; stronger effect = lower value. activity change, % at 57.5 µM. 360,000 tested, 4.7% active. AID 743279, 2014; in the data active = activity change below about -50%; inconclusive = mostly about -30% to -49%
#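 THP-1 cells pretreated 1 hr with compounds (up to 57.5 uM final), then stimulated with LPS (250 ng/mL final) plus ATP (1.25 mM final); secreted IL-1B measured by AlphaLISA after 16 hr, decreased signal indicating inhibition.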
# TDP1 cell CPT = qHTS for Inhibitors of human tyrosyl-DNA phosphodiesterase 1 (TDP1): qHTS in cells in presence of CPT | chicken DT40 Tdp1-/-;hTDP1 cells + 20 nM CPT, ATP luminescence, 48 h | 420,000 tested, 12% active | Potency, µM (titrated, usually from 46.2 µM), without a hit: at the highest dose activity change, negative = growth inhibition, hits mostly inhibitors; also: potency is read from the fitted curve at half-maximal effect; nearly all actives have a fitted effect of over 55% in size
#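 Chicken DT40 Tdp1-/- cells complemented with human TDP1, 400 cells/well, exposed to compounds plus 20 nM camptothecin for at least 48 h at 37 C; viability read as ATP content by CellTiter-Glo luminescence.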
# HT1080 IDH1KD tx = qHTS for induction of synthetic lethality in tumor cells producing 2HG: qHTS for the HT-1080-IDH1KD cell line | Potency, µM (top dose mostly 46.1 µM), for the others: at the highest dose activity, negative = toxicity, hits mostly cytotoxic | 360,000 tested, 2% active | HT-1080 IDH1 knockdown viability, ATP luminescence, 48 h | AID 686971, 2013;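 also: potency is read from the fitted curve at half-maximal effect; 0% = DMSO wells and -100% = cell-free medium wells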
#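 Cytotoxicity counter-line: IDH1KD HT-1080, 48 h, CellTiter-Glo. Curves classed by r2, magnitude and activity.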
# TDP1 cell noCPT = qHTS for Inhibitors of human tyrosyl-DNA phosphodiesterase 1 (TDP1): qHTS in cells in absence of CPT | 420,000 tested, 15% active | DT40 Tdp1-/- hTDP1 cells, no CPT, ATP luminescence, 48 h | Potency, µM (series often up to 46.2 µM), for the others: at the highest dose activity change, negative = growth inhibition, hits mostly inhibitors; also: potency is read from the fitted curve at half-maximal effect; nearly all actives have a fitted effect of over 55% in size
#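 Chicken DT40 Tdp1-/- cells stably complemented with human TDP1 were seeded at 400 cells/well with DMSO in place of 20 nM camptothecin. After compound pinning, cells grew at least 48 hr at 37 °C; viability read by CellTiter-Glo luminescence.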
# ALOX12 inh = Primary qHTS assay for inhibitors of human arachidonate 12S-lipoxygenase (ALOX12): Round 2. Polyunsaturated fatty acid lipoxygenase ALOX12 (Homo sapiens), P18054. purified 12hLO, xylenol orange hydroperoxide absorbance. 580,000 tested, 1.1% active. AID 1671190, 2021. Potency, µM (highest dose often 108 µM), for the others: at the highest dose activity change, negative = inhibition, most hits filed as inhibitors; also: potency is read from the fitted curve at half-maximal effect
# Target sequence (P18054 whole entry, looked up): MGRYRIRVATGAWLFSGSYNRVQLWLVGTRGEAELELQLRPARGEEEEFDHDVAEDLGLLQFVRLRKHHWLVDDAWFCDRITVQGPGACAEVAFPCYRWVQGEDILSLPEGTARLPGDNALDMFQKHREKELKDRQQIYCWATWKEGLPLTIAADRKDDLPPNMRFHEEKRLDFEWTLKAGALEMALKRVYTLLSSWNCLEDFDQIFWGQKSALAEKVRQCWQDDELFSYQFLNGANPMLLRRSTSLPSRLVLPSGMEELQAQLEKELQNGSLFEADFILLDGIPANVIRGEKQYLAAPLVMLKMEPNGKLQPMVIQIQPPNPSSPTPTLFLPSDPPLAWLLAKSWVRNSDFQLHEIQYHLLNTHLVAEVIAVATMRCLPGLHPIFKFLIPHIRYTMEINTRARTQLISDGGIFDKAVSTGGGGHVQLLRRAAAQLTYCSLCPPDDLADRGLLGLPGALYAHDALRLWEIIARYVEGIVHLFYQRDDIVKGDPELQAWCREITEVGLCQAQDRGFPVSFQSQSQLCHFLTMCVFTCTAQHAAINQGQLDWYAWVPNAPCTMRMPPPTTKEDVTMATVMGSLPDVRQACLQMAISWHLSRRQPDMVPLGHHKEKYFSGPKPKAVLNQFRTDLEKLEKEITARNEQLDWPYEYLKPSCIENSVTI
#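 Hydroperoxide product was detected by ferrous iron/xylenol orange as the 573 to 405 nm absorbance ratio. Arachidonic acid at 40 uM (final) was turned over for 30 min at room temperature by 150 nM human 12hLO, pH 7.0 Hepes buffer, after 15 min compound preincubation.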
# HT1080-NT tox = qHTS for induction of synthetic lethality in tumor cells producing 2HG: qHTS for the HT-1080-NT fibrosarcoma cell line | Potency, µM (series often up to 46.1 µM), without a hit: at the top dose activity, negative = less viability, usual class: cytotoxic | 360,000 tested, 1.6% active | HT-1080-NT fibrosarcoma viability, CellTiter-Glo ATP luminescence, 48 h;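 also: NT is the 2HG producing partner of a matched IDH1 knockdown line; potency is read from the fitted curve at half-maximal effect; 0% = DMSO-treated cells and -100% = media-only wells without cells; nearly all actives have a fitted effect of over 55% in size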
#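 Luminescent CellTiter-Glo readout after 48 hours of compound exposure at 37 degrees C defined viability of HT-1080-NT cells. Activity was normalized to DMSO wells and cell-free media wells; concentration-response curves were fitted and assigned curve classes.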
# * = called active by the depositor; ? = inconclusive; . = not tested or not shown; ! = not active in a repeat; [ ] = another dose, or the depositor's remark. Shown is part of a subset that was picked to be rich in hits. Unless noted, calls follow the shape of the dose curve; as a rule, active = well fitted curve in the direction sought with a large enough effect; inconclusive = small, poorly fitted or top-dose-only effect, or another doubt; inactive = no such curve, though single readings can be large; an effect the other way counts as inactive or inconclusive. Unless noted, % is scaled to controls: 0 for no effect and ±100 for the full control effect.
SMILES,IL-1B inflam inh,TDP1 cell CPT,HT1080 IDH1KD tx,TDP1 cell noCPT,ALOX12 inh,HT1080-NT tox
CN(C)C(CNC(=O)CCc1ncc(-c2c(F)cccc2F)o1)c1ccco1 (configuration not stated),.,.,.,.,-2.9%,.
COCC(NC(=O)c1csc(-c2cccs2)n1)c1ccnn1C (configuration not stated),.,.,.,.,-0.9%,.
CN1c2cc(C(=O)Nc3cccc(C(F)(F)F)c3)ccc2C(=O)N2CCCC21 (configuration not stated),.,.,.,.,0.3%,.
CCOC(=O)Nc1ccc2c3c(cccc13)-c1ccccc1-2,24.9,18.4µM*,?,20.6µM*,-15.8%,?
CN(CCCNC(=O)c1cn(C)c2ccc(S(=O)(=O)N(C)C)cc2c1=O)c1ccccc1,10.6,18.4µM*,7.3%,?,-1.5%,0.0%
Cn1c(=O)c2c(nc(NCc3ccco3)n2C)n(C)c1=O,18.9,-21.2%,-6.5%,-42.2%,-12.7%,7.9%
Cc1cccc(/C=C/C(=O)c2ccc([N+](=O)[O-])o2)c1,-100.4*,0.581µM*,?,0.651µM*,?,-19.8%
CC(=O)N1CCc2cc(CNS(=O)(=O)c3cccs3)ccc21,.,0.0%,.,-1.3%,-21.9%,.
CCN(C(=O)c1cc(Cl)ccc1Cl)C1CCS(=O)(=O)C1 (configuration not stated),19.4,-3.5%,4.0%,-6.3%,1.6%,5.1%
Cc1ccc(OCc2cc(C(=O)N(C)Cc3cnn(-c4ccccc4C)c3)no2)cn1,-9.0,11.6µM*,20.6µM*,18.4µM*,9.2%,18.4µM*
O=C(CSc1nnnn1C1CCCC1)NC(c1ccccc1)c1cccs1 (configuration not stated),.,.,.,.,-4.6%,.
Cc1sc2ncnc(NCCc3ccc(S(N)(=O)=O)cc3)c2c1C,-19.4,2.91µM*,?,1.46µM*,0.0%,-20.4%
CCN(CC)C(=O)CSc1nc2ccc(NC(=O)CSc3nnc(N)s3)cc2s1,-13.1,?,-0.7%,?,0.0%,1.2%
Nc1nc(Cl)cc(Sc2ccc3ccccc3c2)n1,-5.2,14.6µM*,16.4µM*,23.1µM*,-2.2%,?
COc1ccc(OC)c(CCNC(=O)CC(C)(C)C)c1,.,.,.,.,1.8%,.
CCC(c1nnnn1C(C)(C)C)N1CCN(c2cc(Cl)ccc2C)CC1 (configuration not stated),-6.1,?,-19.5%,16.4µM*,0.0%,-13.7%
CN(C)C(=O)c1ccc(Cl)cc1,.,.,.,.,-11.5%,.
CCC(C)NC(=O)CCn1c(=O)c2cccn2c2ccc(F)cc21 (configuration not stated),-10.0,0.7%,20.9%,-29.6%,-2.8%,11.4%
COCCNC(=O)c1cnc2cc(C)nn2c1,.,.,.,.,7.6%[176 µM],.
O=C(Nc1ccc([N+](=O)[O-])cc1)c1cccc([N+](=O)[O-])c1,34.2,5.6%,-20.8%,8.7%,?,-18.8%
CNC(=O)Cn1c(CO)cnc1SCc1ccccc1Cl,.,.,.,.,1.2%,.
O=C(c1ccc2c(c1)OCO2)C1CCCN(Cc2cn[nH]c2-c2cccc(F)c2)C1 (configuration not stated),-92.3*,?,-3.3%,?,-10.8%,0.6%
C=CCN1CCN(CC(=O)N(C)C)CC1,.,.,.,.,-4.5%,.
CCC(=O)c1ccc(OCC(O)Cn2c(C)nc3ccccc32)cc1 (configuration not stated),24.4,18.4µM*,23.1µM*,18.4µM*,?,-0.6%
NC(=O)NC(=O)CSc1nnc(-c2ccccc2)c(-c2ccccc2)n1,.,.,.,.,-50.4%,.
SMILES,IL-1B inflam inh,TDP1 cell CPT,HT1080 IDH1KD tx,TDP1 cell noCPT,ALOX12 inh,HT1080-NT tox
COc1ccc2c(c1)c(CC(=O)OC(C)C(=O)N(C)C)c(C)n2C(=O)c1ccc(Cl)cc1 (configuration not stated),8.3,20.6µM*,-1.9%,14.6µM*,-5.6%,-4.2%
O=C(CCCSc1nc(-c2ccco2)cc(C(F)(F)F)n1)Nc1ccc2c(c1)OCO2,?,?,-23.6%,23.1µM*,56.4%,-23.1%
Nc1ccc2c(c1)C1(CCC2)NC(=O)NC1=O (configuration not stated),0.0,-5.6%,8.5%,0.5%,-5.6%,-0.5%
CCc1c(C)nc2[nH]nc(-c3ccccc3C)n2c1=O,-15.3,?,-9.8%,14.6µM*,11.2%,-5.3%
Nc1ccc(C(=O)n2c3ccccc3c3ccccc32)cc1,16.8,1.84µM*,0.92µM*,2.31µM*,-21.4%,?
CCCCCCCCCCCC1=C(O)C(=O)C=C(O)C1=O,-20.5,?,-2.5%,?,3.43µM*!,-6.7%
COc1ccc(CCNC(=O)Nc2nc(C(N)C3CCCCC3)cs2)cc1OC (configuration not stated),-52.3*,?,?,?,18.4%,?
Cc1ccc2c(n1)sc1c(=O)n(-c3cccc(C(F)(F)F)c3)nnc12,.,-17.3%,.,?,-1.6%,.
O=C(Oc1ccc(OC(=O)C2CCC2)cc1)C1CCC1,14.7,?,-3.7%,23.1µM*,-1.5%,2.7%
CCCn1c(SCC(=O)Nc2c(C)cccc2CC)nnc1C(C)C,5.5,-8.6%,14.6%,-4.0%,0.0%,8.7%
N=c1n(CCN2CCCC2)c2ccccc2n1CC(O)c1ccc(Cl)c(Cl)c1 (configuration not stated),-21.9,5.8µM*,?,3.66µM*,?,?
Cc1ccc(C)c(NC(=O)c2ccc(=O)n(CCOc3ccccc3)n2)c1,.,.,.,.,69.1%,.
CCOc1ccc(NC(=O)COC(=O)C2CC2C)cc1 (configuration not stated),8.8,?,11.9%,18.4µM*,0.8%,10.0%
Cc1nc(SCc2ccc(O)c([N+](=O)[O-])c2)c([N+](=O)[O-])[nH]1,-23.0,20.6µM*,6.0%,20.6µM*,?,8.7%
O=C(NC1CC1)[C@@H]1CN(Cc2ccc(Br)cc2)C[C@H]1CO,.,.,.,.,8.2%,.
CCn1cnnc1CC1CCCN(C(=O)CCc2ccccc2)C1 (configuration not stated),.,.,.,.,52.0%,.
